The source made the active and inactive calls. The calls were made as follows: active = hit-call score of the fitted dose curve at least 0.9, where 1 is the maximum; inactive = score below 0.9.
Legend:
[1] = CEETOX_H295R_PROG: CeeTox H295R High-throughput Steroidogenesis Assay for Progesterone (PROG) (AID 2283442); details: actives raise or lower the signal;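 as to AC50: human H295R adrenal cells primed with 10 µM forskolin before dosing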
Procedure, shortened: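 Progesterone read-out: HPLC-MS/MS on MTBE extracts of conditioned medium after 48 h chemical exposure of forskolin-primed (10 uM, 48 h) H295R cells. Gain or loss of signal was fitted relative to DMSO baseline.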

[2] = read-out: Tumor necrosis factor receptor superfamily member 6 (Homo sapiens) (UniProt P25445); assay: LTEA_HepaRG_FAS: Life Technologies and Expression Analysis (LTEA) Assay for Fas cell surface death receptor (FAS) using HepaRG (AID 2283447); details: mRNA level, 48 h; actives raise or lower the signal
Procedure, shortened: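 Differentiated HepaRG cells in serum-free induction medium were exposed 48 h to 8 half-log concentrations up to 100 uM in 0.5% DMSO, in duplicate. FAS mRNA was measured by qRT-PCR normalised to ACTB, GAPDH and POLR2A; bidirectional fit versus DMSO.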

[3] = read-out: Fatty acid synthase (Homo sapiens) (UniProt P49327); assay: LTEA_HepaRG_FASN: Life Technologies and Expression Analysis (LTEA) Assay for Fatty Acid Synthase (FASN) using HepaRG (AID 2283448); details: mRNA level, 48 h; actives raise or lower the signal;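 as to AC50: differentiated human HepaRG liver cells in serum-free induction medium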
Procedure, shortened: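 FASN transcript measured by TaqMan qRT-PCR, normalised to three housekeeping genes, after 48 h chemical exposure of HepaRG cells. Eight-point half-log series from 100 uM in 0.5% DMSO, duplicates; gain or loss fitted against vehicle.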

[4] = read-out: Cyclin Dependent Kinase Inhibitor 1A (CDKN1A), CDKN1A (gene 1026); assay: LTEA_HepaRG_CDKN1A: Life Technologies and Expression Analysis (LTEA) Assay for Cyclin Dependent Kinase Inhibitor 1A (CDKN1A) using HepaRG (AID 2283450); details: mRNA level, 48 h; actives raise or lower the signal
Procedure, shortened: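 HepaRG, 48 h dosing, 8-pt half-log series from 100 uM top, 0.5% DMSO vehicle, duplicates. Readout: TaqMan qRT-PCR of CDKN1A transcript, housekeeping-normalized (ACTB, GAPDH, POLR2A). Up/down curve fit relative to DMSO.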

[5] = read-out: Cyclin D1 (CCND1), CCND1 (gene 595); assay: LTEA_HepaRG_CCND1: Life Technologies and Expression Analysis (LTEA) Assay for Cyclin D1 (CCND1) using HepaRG (AID 2283451); details: mRNA level, 48 h; actives raise or lower the signal
Procedure, shortened: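 qRT-PCR (Fluidigm 96.96 array) read-out of transcript level, housekeeping-normalized (ACTB/GAPDH/POLR2A). HepaRG cells, 48 h chemical exposure, 8-point half-log series from 100 uM, 0.5% DMSO vehicle; gain or loss relative to DMSO baseline.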

[6] = read-out: catalase (CAT), CAT (gene 847); assay: LTEA_HepaRG_CAT: Life Technologies and Expression Analysis (LTEA) Assay for catalase (CAT) using HepaRG (AID 2283452); details: mRNA level, 48 h; actives raise or lower the signal
Procedure, shortened: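 HepaRG cells in serum-free induction medium, 0.5% DMSO vehicle, exposed 48 h in duplicate over 8 half-log concentrations from 100 uM. CAT mRNA measured by qRT-PCR, normalized to ACTB, GAPDH, POLR2A; bidirectional fit versus DMSO.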

[7] = read-out: flavin-containing dimethylaniline monooxygenases 3 (FMO3), FMO3 (gene 2328); assay: LTEA_HepaRG_FMO3: Life Technologies and Expression Analysis (LTEA) Assay for flavin-containing dimethylaniline monooxygenases 3 (FMO3) using HepaRG (AID 2283453); details: mRNA level, 48 h; actives raise or lower the signal
Procedure, shortened: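 FMO3 transcript quantified by TaqMan qRT-PCR against three housekeeping genes after 48 h chemical exposure of HepaRG cells. Eight-point half-log series, top 100 uM, 0.5% DMSO vehicle; phenobarbital 1mM induction control; up- or down-regulation fitted.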

[8] = read-out: Cytochrome P450 (CYP1A1), CYP1A1 (gene 1543); assay: LTEA_HepaRG_CYP1A1: Life Technologies and Expression Analysis (LTEA) Assay for Cytochrome P450 (CYP1A1) using HepaRG (AID 2283454); details: mRNA level, 48 h; actives raise or lower the signal
Procedure, shortened: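 qRT-PCR read-out: CYP1A1 transcript normalized to three housekeeping genes, fitted bidirectionally against 0.5% DMSO vehicle baseline. Human HepaRG cells, 48 h chemical exposure, 8-point half-log series topping at 100 uM.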

[9] = read-out: Forkhead box O1 (FOXO1), FOXO1 (gene 2308); assay: LTEA_HepaRG_FOXO1: Life Technologies and Expression Analysis (LTEA) Assay for Forkhead box O1 (FOXO1) using HepaRG (AID 2283456); details: mRNA level, 48 h; actives raise or lower the signal
Procedure, shortened: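 HepaRG, 48 h exposure, 8-pt half-log series from 100 uM in 0.5% DMSO, duplicates; Fluidigm qRT-PCR mRNA, housekeeping-normalised; bidirectional fit vs DMSO baseline.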

[10] = read-out: growth arrest and DNA damage 45 (GADD45A), GADD45A (gene 1647); assay: LTEA_HepaRG_GADD45A: Life Technologies and Expression Analysis (LTEA) Assay for growth arrest and DNA damage 45 (GADD45A) using HepaRG (AID 2283458); details: mRNA level, 48 h; actives raise or lower the signal
Procedure, shortened: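 GADD45A expression was measured by TaqMan qRT-PCR against three housekeeping genes (ACTB, GAPDH, POLR2A) after 48 h treatment of HepaRG cells. Eight-point half-log series up to 100 uM in 0.5% DMSO, run in duplicate.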

[11] = read-out: growth arrest and DNA damage 45 (GADD45B), GADD45B (gene 4616); assay: LTEA_HepaRG_GADD45B: Life Technologies and Expression Analysis (LTEA) Assay for growth arrest and DNA damage 45 (GADD45B) using HepaRG (AID 2283461); details: mRNA level, 48 h; actives raise or lower the signal
Procedure, shortened: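 qRT-PCR read-out (Fluidigm TaqMan, housekeeping-normalized) of mRNA change in human HepaRG cells after 48 h chemical exposure; 8-point curve, top 100 uM, half-log steps, 0.5% DMSO vehicle; gain or loss fitted relative to DMSO baseline.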

[12] = read-out: ABC Transporter (ABCC3), ABCC3 (gene 8714); assay: LTEA_HepaRG_ABCC3: Life Technologies and Expression Analysis (LTEA) Assay for ABC Transporter (ABCC3) using HepaRG (AID 2283462); details: mRNA level, 48 h; actives raise or lower the signal
Procedure, shortened: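 qRT-PCR read-out of ABCC3 transcript, normalized to three housekeeping genes (ACTB, GAPDH, POLR2A), after 48 h chemical exposure of human HepaRG cells. Eight half-log concentrations, highest 100 uM, in 0.5% DMSO; gain or loss fitted relative to DMSO baseline.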

[13] = read-out: ABC Transporter (ABCB11), ABCB11 (gene 8647); assay: LTEA_HepaRG_ABCB11: Life Technologies and Expression Analysis (LTEA) Assay for ABC Transporter (ABCB11) using HepaRG (AID 2283463); details: mRNA level, 48 h; actives raise or lower the signal
Procedure, shortened: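 HepaRG, 48 h exposure, 8-pt half-log CRC top 100 uM, 0.5% DMSO vehicle, duplicates. Readout: TaqMan qRT-PCR of ABCB11 mRNA, housekeeping-normalized (ACTB/GAPDH/POLR2A). Bidirectional fit vs DMSO baseline.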

[14] = read-out: ABC Transporter (ABCC2), ABCC2 (gene 1244); assay: LTEA_HepaRG_ABCC2: Life Technologies and Expression Analysis (LTEA) Assay for ABC Transporter (ABCC2) using HepaRG (AID 2283464); details: mRNA level, 48 h; actives raise or lower the signal
Procedure, shortened: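 qRT-PCR (TaqMan, Fluidigm array) read-out of ABCC2 mRNA, normalized to three housekeeping genes. Differentiated HepaRG cells were treated 48 h in serum-free induction medium with 8-point half-log series from 100 uM in 0.5% DMSO; curves fitted bidirectionally relative to DMSO.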

[15] = read-out: Broad substrate specificity ATP-binding cassette transporter ABCG2 (Homo sapiens) (UniProt Q9UNQ0); assay: LTEA_HepaRG_ABCG2: Life Technologies and Expression Analysis (LTEA) Assay for ABC Transporter (ABCG2) using HepaRG (AID 2283465); details: mRNA level, 48 h; actives raise or lower the signal
Procedure, shortened: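 HepaRG, 48 h exposure, 8-pt half-log series from 100 uM, 0.5% DMSO vehicle, duplicates. Readout: ABCG2 transcript by qRT-PCR (Fluidigm array), housekeeping-normalized; bidirectional curve fit relative to DMSO baseline.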

[16] = read-out: CFLAR gene, CFLAR (gene 8837); assay: LTEA_HepaRG_CFLAR: Life Technologies and Expression Analysis (LTEA) Assay for CFLAR gene using HepaRG (AID 2283455); details: mRNA level, 48 h; actives raise or lower the signal
Procedure, shortened: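 qRT-PCR read-out (Fluidigm/TaqMan) of CFLAR mRNA, normalized to three housekeeping genes, in differentiated human HepaRG cells after 48 h chemical exposure; 8-point half-log series from 100 uM in 0.5% DMSO; bidirectional curve fitting versus DMSO.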

[17] = CEETOX_H295R_TESTO: CeeTox H295R High-throughput Steroidogenesis Assay for Testosterone (TESTO) (AID 2283457); details: actives raise or lower the signal
Procedure, shortened: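 Readout: testosterone quantified by HPLC-MS/MS (C18, ESI positive) after MTBE liquid-liquid extraction of culture medium. Cells were H295R, 48 h chemical exposure per OECD 456 with modifications. Gain or loss of signal fitted relative to DMSO.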

[18] = read-out: ABC Transporter (ABCB1), ABCB1 (gene 5243); assay: LTEA_HepaRG_ABCB1: Life Technologies and Expression Analysis (LTEA) Assay for ABC Transporter (ABCB1) using HepaRG (AID 2283460); details: mRNA level, 48 h; actives raise or lower the signal
Procedure, shortened: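 HepaRG, 48 h exposure, 8-pt half-log series from 100 uM, 0.5% DMSO vehicle, duplicates. Readout: ABCB1 transcript by Fluidigm TaqMan qRT-PCR, housekeeping-normalized; bidirectional curve fit vs DMSO baseline.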

[19] = read-out: Cyclin D2 (CCND2), CCND2 (gene 894); assay: LTEA_HepaRG_CCND2: Life Technologies and Expression Analysis (LTEA) Assay for Cyclin D2 (CCND2) using HepaRG (AID 2283449); details: mRNA level, 48 h; actives raise or lower the signal;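 also: CCND2 transcript measured by TaqMan qRT-PCR and normalised to three housekeeping genes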
Procedure, shortened: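 HepaRG, 48 h dosing, 8-pt half-log curve from 100 uM, 0.5% DMSO; duplicate wells. Readout: CCND2 transcript by microfluidic qRT-PCR, housekeeping-normalised; bidirectional fit vs DMSO baseline.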

Measured: AC50

Chain of Fatty acid synthase (Homo sapiens) (P49327 whole entry, looked up): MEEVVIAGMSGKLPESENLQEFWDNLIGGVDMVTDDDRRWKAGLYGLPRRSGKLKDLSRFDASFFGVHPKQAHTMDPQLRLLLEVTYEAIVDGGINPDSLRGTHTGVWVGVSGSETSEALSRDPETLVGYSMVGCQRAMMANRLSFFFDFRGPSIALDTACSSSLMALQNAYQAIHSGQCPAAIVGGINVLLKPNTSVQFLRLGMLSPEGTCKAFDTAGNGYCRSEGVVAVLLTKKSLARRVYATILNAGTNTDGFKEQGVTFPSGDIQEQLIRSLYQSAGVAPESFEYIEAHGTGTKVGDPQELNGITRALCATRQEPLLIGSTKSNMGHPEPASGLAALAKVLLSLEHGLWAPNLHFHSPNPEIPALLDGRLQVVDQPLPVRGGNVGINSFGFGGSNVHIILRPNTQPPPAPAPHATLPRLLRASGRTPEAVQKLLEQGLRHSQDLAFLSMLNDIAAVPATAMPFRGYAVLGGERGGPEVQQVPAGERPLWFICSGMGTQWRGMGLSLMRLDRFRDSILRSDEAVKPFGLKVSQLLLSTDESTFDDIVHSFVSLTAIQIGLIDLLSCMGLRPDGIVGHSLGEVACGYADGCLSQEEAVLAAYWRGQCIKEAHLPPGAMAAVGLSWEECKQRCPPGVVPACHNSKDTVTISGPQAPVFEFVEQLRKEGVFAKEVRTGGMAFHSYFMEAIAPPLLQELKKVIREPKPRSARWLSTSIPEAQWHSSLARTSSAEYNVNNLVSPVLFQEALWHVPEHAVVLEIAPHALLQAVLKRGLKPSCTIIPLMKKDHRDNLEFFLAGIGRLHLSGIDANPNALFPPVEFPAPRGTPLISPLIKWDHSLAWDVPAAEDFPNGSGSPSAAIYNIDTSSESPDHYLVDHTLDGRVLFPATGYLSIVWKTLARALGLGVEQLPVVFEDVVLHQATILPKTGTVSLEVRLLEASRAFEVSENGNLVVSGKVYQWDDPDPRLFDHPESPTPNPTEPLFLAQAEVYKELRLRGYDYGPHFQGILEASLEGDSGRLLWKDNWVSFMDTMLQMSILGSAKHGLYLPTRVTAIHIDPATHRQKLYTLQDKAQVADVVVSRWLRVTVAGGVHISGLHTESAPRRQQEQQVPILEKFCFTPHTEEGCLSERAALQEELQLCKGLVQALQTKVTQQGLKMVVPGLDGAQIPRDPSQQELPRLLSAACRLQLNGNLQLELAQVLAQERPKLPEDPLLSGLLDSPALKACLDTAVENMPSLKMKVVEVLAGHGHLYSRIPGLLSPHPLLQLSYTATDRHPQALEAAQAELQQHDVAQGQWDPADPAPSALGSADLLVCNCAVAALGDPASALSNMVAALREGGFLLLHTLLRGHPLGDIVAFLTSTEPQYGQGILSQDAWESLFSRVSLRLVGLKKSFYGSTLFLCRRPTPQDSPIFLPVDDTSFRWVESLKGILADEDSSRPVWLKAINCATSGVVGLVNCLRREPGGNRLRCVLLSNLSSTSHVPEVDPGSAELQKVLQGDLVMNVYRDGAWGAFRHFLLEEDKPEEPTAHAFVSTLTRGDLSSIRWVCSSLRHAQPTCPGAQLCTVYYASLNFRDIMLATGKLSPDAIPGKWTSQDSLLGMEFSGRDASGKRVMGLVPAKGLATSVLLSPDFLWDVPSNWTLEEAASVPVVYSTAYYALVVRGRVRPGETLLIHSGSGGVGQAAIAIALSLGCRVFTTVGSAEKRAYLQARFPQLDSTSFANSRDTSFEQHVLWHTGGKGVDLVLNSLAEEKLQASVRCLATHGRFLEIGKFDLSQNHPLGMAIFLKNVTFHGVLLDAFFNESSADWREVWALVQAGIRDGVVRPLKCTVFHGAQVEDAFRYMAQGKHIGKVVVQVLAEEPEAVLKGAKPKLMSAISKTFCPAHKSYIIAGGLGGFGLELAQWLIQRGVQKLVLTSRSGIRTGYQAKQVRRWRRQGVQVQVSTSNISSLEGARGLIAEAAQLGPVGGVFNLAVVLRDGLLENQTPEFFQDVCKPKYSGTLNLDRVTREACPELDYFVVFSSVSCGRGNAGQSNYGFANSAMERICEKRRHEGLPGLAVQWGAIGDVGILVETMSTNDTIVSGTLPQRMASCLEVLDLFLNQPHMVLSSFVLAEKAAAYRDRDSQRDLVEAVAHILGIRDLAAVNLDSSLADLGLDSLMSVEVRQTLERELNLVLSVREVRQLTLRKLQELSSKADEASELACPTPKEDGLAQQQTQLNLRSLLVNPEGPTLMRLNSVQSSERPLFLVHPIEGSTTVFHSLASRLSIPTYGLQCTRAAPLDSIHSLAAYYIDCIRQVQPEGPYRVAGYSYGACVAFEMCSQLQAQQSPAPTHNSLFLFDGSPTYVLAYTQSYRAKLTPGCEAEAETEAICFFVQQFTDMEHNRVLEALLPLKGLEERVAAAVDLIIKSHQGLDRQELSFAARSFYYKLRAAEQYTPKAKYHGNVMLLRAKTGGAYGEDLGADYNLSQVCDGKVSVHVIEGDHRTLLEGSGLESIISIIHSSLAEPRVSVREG
Chain of Broad substrate specificity ATP-binding cassette transporter ABCG2 (Homo sapiens) (Q9UNQ0 whole entry, looked up): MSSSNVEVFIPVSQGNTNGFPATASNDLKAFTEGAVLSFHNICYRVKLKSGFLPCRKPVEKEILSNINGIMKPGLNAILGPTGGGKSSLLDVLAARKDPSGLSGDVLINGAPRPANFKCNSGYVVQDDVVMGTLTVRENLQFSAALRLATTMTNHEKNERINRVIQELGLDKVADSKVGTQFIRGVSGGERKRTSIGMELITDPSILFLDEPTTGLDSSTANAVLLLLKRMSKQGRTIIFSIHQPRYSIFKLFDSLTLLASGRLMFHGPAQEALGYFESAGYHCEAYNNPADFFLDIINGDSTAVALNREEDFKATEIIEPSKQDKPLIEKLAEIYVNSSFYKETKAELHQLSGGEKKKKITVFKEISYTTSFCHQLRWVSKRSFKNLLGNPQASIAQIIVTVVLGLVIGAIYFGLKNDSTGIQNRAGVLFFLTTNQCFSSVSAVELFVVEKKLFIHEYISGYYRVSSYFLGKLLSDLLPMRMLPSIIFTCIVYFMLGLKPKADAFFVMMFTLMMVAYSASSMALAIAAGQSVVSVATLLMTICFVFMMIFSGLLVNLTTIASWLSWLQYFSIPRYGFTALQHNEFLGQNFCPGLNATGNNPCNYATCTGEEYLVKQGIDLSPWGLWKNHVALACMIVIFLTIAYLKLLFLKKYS

CCSC(=O)N1CCCCCC1
not listed: [16] | [17] | [18] | [19]
inactive: all other assays above

COCc1cnc(C2=NC(C)(C(C)C)C(=O)N2)c(C(=O)O)c1 (configuration not stated)
active: [8] 65.5 µM
not listed: [19]
inactive: all other assays above

CC(C)Oc1cccc(NC(=O)c2ccccc2C(F)(F)F)c1
active: [1] 8.93 µM | [3] 65.2 µM | [8] 81.6 µM
not listed: [11] | [17] | [18] | [19]
inactive: all other assays above

CCCCC(C#N)(Cn1cncn1)c1ccc(Cl)cc1 (configuration not stated)
active: [3] 22.1 µM | [4] 50 µM | [8] 27.1 µM | [13] 91.7 µM | [15] 4.77 µM
not listed: [11] | [17] | [18] | [19]
inactive: all other assays above

O=C(Nc1ccccc1-c1ccc(Cl)cc1)c1cccnc1Cl
active: [1] 13.1 µM | [8] 52.5 µM | [13] 0.921 µM
not listed: [11] | [17] | [18]
inactive: all other assays above

CC1(C)C(C=C(Cl)Cl)C1C(=O)OC(C#N)c1cccc(Oc2ccccc2)c1 (configuration not stated)
active: [8] 28.8 µM | [18] 50 µM | [15] 10.8 µM
not listed: [17] | [19]
inactive: all other assays above

CC(C)(C)C(=O)C(Oc1ccc(Cl)cc1)n1cncn1 (configuration not stated)
active: [1] 3.12 µM | [3] 50 µM | [8] 37 µM | [18] 7.7 µM | [14] 16.8 µM
not listed: [16] | [17] | [19]
inactive: all other assays above
